Measured values from PubChem BioAssay (NCI).
About 83,000 compounds went through this panel and 20% of them were active in at least one assay; those are over-represented in the sample as a whole.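 Single-concentration screen, 48 h exposure, 96-well plates. Endpoint: percent growth. Below 10 = active.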 Active and inactive are the calls of the source.

system: HCC-2998 colon; experiment: NCI-60 one-dose screen, 48 h (100 = growth as untreated, 0 = no growth, -100 = all killed); details: 10 µM unless noted

SMILES	growth
COc1c(B(O)O)cccc1-c1nc2ccc3[nH]ncc3c2c2c1C1CCC2C1 (centres undefined)	110% (inactive)
O=C(Nc1ccc(Cl)cc1F)c1cc(F)ccc1O	11.7% (inactive)
O=c1oc2ccc(I)cc2c(=O)n1-c1ccc(I)cc1F	21% (inactive)
NCCNc1nc2ccc(F)cc2c2c(=O)c3cc(F)ccc3sc12	14.8% (inactive)
O=C(Nc1ccc(Br)cc1F)c1cc(F)ccc1O	17.8% (inactive)
Cc1ccc(Nc2nc(N)c3ccccc3n2)cc1Cl	51.6% (inactive)
O=C1c2cc(I)ccc2Oc2cc([N+](=O)[O-])ccc2N1c1ccc(Cl)cc1F	102% (inactive)
CC1=C(C(=O)OCC2CCN(C(=O)OC(C)(C)C)CC2)[C@H](c2cccc(Br)c2)C2=C(CC(C)(C)CC2=O)N1	49.2% (inactive)
O=C(c1ccccc1)N(C(=S)NCCc1ccc(Cl)cc1)c1ccc(Cl)cc1	61.9% (inactive)
C#CCn1cc(C=C2C(=O)NC(=O)NC2=O)c2cc(Cl)ccc21	95.6% (inactive)
O=c1oc2ccc(Br)cc2c(=O)n1-c1ccc(F)cc1F	17.4% (inactive)
O=C(Nc1ccc(Br)cc1F)c1cc(I)ccc1O	27.4% (inactive)
O=c1oc2ccc(Cl)cc2c(=O)n1-c1cc(C(F)(F)F)cc(C(F)(F)F)c1	5.83% (active)
O=c1oc2ccc(Br)cc2c(=O)n1-c1ccc(I)cc1F	18.3% (inactive)
O=c1oc2ccc(-c3ccc(F)cc3F)cc2c(=O)n1-c1cccc(C(F)(F)F)c1	22.9% (inactive)
O=c1oc2ccc(F)cc2c(=O)n1-c1ccc(Br)cc1F	13.4% (inactive)
O=c1oc2ccc(I)cc2c(=O)n1-c1ccc(Br)cc1F	16.2% (inactive)
Cc1nc(Nc2ccccn2)sc1C(=O)/C=C/c1ccc(Cl)cc1	21.6% (inactive)
Nc1cccc(Nc2cc(S(=O)(=O)O)c(N)c3c2C(=O)c2ccccc2C3=O)c1	120% (inactive)
COc1ccc2sc(N(Cc3cccnc3)C(=O)c3ccc(C#N)cc3)nc2c1	82.6% (inactive)

SMILES	growth
COc1cccc(C2=NN3C(C2)c2ccccc2OC3c2ccc(/C=C3\SC(=O)NC3=O)cc2)c1 (centres undefined)	106% (inactive)
O=C1c2cc(Br)ccc2Oc2cc([N+](=O)[O-])ccc2N1c1ccc(I)cc1F	102% (inactive)
O=c1oc2ccc(Cl)cc2c(=O)n1-c1ccc(Cl)cc1F	10.7% (inactive)
COc1ccc(C2C3=C(COC3=O)N(CCO)c3cc4c(cc32)OCCO4)cc1 (centres undefined)	76.5% (inactive)
CC[C@]1(O)C[C@@H]2CN(CCc3c([nH]c4ccccc34)[C@@](C(=O)OC)(c3cc4c(cc3OC)N(C)[C@H]3[C@@](O)(C(=O)OC)[C@H](OC(=O)CCCBr)[C@]5(CC)C=CCN6CC[C@]43[C@@H]65)C2)C1	9.27% (active)
O=C1c2cc(Cl)ccc2Oc2cc([N+](=O)[O-])ccc2N1c1ccc(F)cc1F	115% (inactive)
COc1ccccc1N1C(=N)S/C(=C\c2ccc(OCc3ccccc3F)cc2)C1=O	109% (inactive)
CC[C@]1(O)C[C@@H]2CN(CCc3c([nH]c4ccccc34)[C@@](C(=O)OC)(c3cc4c(cc3OC)N(C)[C@H]3[C@@](O)(C(=O)OC)[C@H](OC(C)=O)[C@]5(CC)C=CCN6CC[C@]43[C@@H]65)C2)C1	0.153% (active)
O=c1c2cc(F)ccc2sc2c(NCCCNCCO)nc3ccc(Cl)cc3c12	60.7% (inactive)
COc1cc2cc3c(=O)n4c(cc5cc(OC)ncc54)c(=O)n3c2cn1	106% (inactive)
Nc1ccc(-c2nn3c(CCC(=O)c4nc5ncccc5[nH]4)nnc3s2)c(O)c1	69.4% (inactive)
O=c1oc2ccc(Br)cc2c(=O)n1-c1ccc(Cl)cc1F	22.7% (inactive)
COc1ccc(/C=C2\NC(=O)NC2=O)cc1O	107% (inactive)
CN(C)c1ccc(/C=C/c2ccnc3c(O)cccc23)cc1	55.7% (inactive)
O=C(c1ccccc1)N(C(=S)NCCc1ccc(Cl)cc1)c1ccccc1	101% (inactive)
O=c1oc2ccc(Cl)cc2c(=O)n1-c1ccc(F)cc1F	34% (inactive)
CC(C)C[C@H](C(=O)N[C@@H](C)C(N)=O)N1CC=CCN(O)S1(=O)=O	110% [5 µM] (inactive)
O=C(Nc1ccc(Cl)cc1F)c1cc(I)ccc1O	81.6% (inactive)
O=C(CCc1nnc2sc(Cc3ccccc3Cl)nn12)c1nc2ncccc2[nH]1	87.7% (inactive)
